# Assay results: paper PMC7862700, “An all-to-all approach to the identification of sequence-specific readers for epigenetic DNA modifications on cytosine”
# Columns and labels:
# Assay in all cases: DAPPL (digital affinity profiling via proximity ligation, sequencing); 10 mM Tris-HCl pH 7.5, 50 mM NaCl, 1 mM DTT, 4% glycerol, room temperature, 30 min; GST-TFs on glutathione beads, 16-mer random dsDNA library, 0.1% formaldehyde crosslink after washing; high values mean tight binding
# FLI1 = target: T1, FLI1 (Homo sapiens, UniProt Q01543 1-452); conditions: protein: recombinant; tags: N-terminal GST; dsDNA, one strand shown
# T1 sequence: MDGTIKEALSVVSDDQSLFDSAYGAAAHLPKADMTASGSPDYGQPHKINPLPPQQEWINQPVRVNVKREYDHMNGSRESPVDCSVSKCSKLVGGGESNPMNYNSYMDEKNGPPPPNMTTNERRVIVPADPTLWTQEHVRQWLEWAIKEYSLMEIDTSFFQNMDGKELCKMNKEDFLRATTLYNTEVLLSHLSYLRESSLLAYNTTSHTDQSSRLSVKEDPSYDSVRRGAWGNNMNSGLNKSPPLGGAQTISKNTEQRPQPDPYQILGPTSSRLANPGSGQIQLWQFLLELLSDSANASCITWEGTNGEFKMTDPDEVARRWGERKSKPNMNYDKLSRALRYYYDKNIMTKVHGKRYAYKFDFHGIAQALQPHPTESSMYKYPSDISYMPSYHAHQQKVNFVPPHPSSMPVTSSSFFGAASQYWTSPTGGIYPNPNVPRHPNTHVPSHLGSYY
# In short: (§1)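 Binding signal is each hexamer's read frequency for a factor divided by its frequency in the tag-only sample. The factors were GST-fused human transcription factors from yeast, captured on glutathione beads, DNA-barcoded and pooled with that sample. Pools were incubated with 200 nmole of a random double-stranded 16-mer DNA library in Tris/NaCl/DTT/glycerol buffer at room temperature for 30 min, then washed, crosslinked with 0.1% formaldehyde, proximity-ligated with BsaI/T4 ligase (1 h, 37 °C), PCR-amplified and sequenced on an Illumina NextSeq500.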
# ELK1 = target: T2, ELK1 (Homo sapiens, UniProt P19419 1-428); conditions: protein: recombinant; tags: N-terminal GST; dsDNA, one strand shown
# T2 sequence: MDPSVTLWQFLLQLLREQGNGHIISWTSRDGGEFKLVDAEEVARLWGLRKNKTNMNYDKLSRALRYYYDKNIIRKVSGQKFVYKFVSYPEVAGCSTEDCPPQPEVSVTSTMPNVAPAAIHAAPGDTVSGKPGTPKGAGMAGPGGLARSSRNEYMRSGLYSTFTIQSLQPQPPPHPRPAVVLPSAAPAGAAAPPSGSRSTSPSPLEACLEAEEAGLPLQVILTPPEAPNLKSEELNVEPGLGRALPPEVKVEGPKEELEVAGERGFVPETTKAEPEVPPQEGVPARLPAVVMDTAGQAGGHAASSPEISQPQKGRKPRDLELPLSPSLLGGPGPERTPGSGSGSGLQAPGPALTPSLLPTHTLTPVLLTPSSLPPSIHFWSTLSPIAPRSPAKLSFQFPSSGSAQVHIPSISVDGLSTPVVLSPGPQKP
# In short: as §1
# GABPA = target: T3, GABPA (Homo sapiens, UniProt Q06546 1-454); conditions: protein: recombinant; tags: N-terminal GST; dsDNA, one strand shown
# T3 sequence: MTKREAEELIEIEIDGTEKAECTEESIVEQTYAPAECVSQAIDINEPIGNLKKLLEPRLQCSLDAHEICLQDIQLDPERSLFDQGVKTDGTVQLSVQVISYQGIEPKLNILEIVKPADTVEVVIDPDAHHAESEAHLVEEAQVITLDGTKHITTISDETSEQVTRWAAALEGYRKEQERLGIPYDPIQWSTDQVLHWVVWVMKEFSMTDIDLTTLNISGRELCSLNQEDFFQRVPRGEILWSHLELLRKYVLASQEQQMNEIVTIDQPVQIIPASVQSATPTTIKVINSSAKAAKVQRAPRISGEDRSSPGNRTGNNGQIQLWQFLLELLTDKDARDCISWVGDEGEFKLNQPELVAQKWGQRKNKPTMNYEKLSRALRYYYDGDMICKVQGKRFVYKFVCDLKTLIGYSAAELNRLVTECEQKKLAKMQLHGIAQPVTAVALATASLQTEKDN
# In short: as §1
# ERG = target: T4, ERG (Homo sapiens, UniProt P11308 1-479); conditions: protein: recombinant; tags: N-terminal GST; dsDNA, one strand shown
# T4 sequence: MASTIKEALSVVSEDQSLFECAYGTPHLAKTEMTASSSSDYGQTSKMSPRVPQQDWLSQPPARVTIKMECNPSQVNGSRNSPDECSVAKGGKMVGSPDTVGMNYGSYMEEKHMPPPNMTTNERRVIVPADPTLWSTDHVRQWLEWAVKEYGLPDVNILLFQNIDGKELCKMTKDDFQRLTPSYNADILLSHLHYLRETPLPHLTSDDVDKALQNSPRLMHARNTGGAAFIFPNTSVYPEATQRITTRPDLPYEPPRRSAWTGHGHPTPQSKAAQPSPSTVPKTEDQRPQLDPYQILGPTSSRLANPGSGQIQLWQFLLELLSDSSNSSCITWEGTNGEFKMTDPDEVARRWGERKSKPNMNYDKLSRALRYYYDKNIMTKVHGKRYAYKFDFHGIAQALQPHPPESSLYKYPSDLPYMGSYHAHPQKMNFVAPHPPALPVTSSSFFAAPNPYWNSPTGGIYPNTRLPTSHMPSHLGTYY
# In short: as §1
# ELF1 = ELF1 (Homo sapiens, UniProt P32519 1-619); conditions: protein: recombinant; tags: N-terminal GST; dsDNA, one strand shown
# Sequence of ELF1 (P32519 whole entry): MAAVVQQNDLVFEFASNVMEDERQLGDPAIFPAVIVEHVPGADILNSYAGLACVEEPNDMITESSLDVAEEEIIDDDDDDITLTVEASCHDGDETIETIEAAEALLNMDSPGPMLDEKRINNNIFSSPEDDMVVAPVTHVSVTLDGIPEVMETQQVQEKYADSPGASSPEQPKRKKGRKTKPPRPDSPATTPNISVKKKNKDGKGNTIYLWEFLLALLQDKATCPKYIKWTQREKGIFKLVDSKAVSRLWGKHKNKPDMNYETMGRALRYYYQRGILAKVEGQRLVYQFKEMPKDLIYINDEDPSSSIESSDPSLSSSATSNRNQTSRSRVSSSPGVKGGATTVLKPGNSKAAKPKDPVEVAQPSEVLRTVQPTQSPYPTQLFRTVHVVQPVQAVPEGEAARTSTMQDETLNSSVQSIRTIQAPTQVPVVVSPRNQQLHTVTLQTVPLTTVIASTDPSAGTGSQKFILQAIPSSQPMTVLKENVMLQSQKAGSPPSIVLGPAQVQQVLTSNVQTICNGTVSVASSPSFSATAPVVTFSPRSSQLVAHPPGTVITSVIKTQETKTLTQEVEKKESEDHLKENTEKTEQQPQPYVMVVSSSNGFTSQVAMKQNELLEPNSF
# In short: as §1
# EHF = target: T5, EHF (Homo sapiens, UniProt Q9NZC4 1-300); conditions: protein: recombinant; tags: N-terminal GST; dsDNA, one strand shown
# T5 sequence: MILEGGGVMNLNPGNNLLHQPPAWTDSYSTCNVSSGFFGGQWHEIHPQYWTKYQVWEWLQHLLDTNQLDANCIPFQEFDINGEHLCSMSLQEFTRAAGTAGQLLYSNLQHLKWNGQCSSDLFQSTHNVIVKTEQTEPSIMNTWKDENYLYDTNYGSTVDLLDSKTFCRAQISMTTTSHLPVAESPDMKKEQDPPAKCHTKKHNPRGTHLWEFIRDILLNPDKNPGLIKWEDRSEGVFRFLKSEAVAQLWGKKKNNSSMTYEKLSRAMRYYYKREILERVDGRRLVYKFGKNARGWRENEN
# In short: as §1
# SPI1 = SPI1 (Homo sapiens, UniProt P17947 1-270); conditions: protein: recombinant; tags: N-terminal GST; dsDNA, one strand shown
# In short: as §1
# SPIB = SPIB (Homo sapiens, UniProt Q01892 1-262); conditions: protein: recombinant; tags: N-terminal GST; dsDNA, one strand shown
# Sequence of SPIB (Q01892 whole entry): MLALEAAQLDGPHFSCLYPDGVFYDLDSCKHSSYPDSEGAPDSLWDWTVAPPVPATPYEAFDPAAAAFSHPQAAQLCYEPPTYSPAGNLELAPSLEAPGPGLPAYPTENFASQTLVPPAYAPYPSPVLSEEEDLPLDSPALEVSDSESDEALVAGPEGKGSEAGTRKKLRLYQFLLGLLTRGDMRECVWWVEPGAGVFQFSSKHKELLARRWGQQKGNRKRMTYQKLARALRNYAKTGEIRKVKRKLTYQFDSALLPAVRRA
# In short: as §1
# ELK3 = target: T6, ELK3 (Homo sapiens, UniProt P41970 1-407); conditions: protein: recombinant; tags: N-terminal GST; dsDNA, one strand shown
# T6 sequence: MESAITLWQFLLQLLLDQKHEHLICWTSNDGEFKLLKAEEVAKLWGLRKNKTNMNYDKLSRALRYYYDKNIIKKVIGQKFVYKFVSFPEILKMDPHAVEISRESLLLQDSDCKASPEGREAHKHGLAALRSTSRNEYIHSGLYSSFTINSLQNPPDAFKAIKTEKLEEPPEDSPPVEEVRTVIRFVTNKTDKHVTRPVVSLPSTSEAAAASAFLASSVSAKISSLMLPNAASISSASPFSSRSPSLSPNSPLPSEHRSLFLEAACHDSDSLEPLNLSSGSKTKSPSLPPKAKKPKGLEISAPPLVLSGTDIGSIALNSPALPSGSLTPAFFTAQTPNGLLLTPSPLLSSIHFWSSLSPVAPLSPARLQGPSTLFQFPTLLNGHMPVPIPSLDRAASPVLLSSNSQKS
# In short: as §1
# FEV = target: T7, FEV (Homo sapiens, UniProt Q99581 1-238); conditions: protein: recombinant; tags: N-terminal GST; dsDNA, one strand shown
# T7 sequence: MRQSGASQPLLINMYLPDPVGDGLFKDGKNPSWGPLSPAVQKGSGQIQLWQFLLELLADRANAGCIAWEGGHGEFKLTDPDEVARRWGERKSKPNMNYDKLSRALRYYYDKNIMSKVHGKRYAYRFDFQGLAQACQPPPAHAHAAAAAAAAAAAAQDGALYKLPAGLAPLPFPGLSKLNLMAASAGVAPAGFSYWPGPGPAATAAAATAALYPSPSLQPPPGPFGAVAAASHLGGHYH
# In short: as §1
# ETV5 = ETV5 (Homo sapiens, UniProt P41161 1-510); conditions: protein: recombinant; tags: N-terminal GST; dsDNA, one strand shown
# Sequence of ETV5 (P41161 whole entry): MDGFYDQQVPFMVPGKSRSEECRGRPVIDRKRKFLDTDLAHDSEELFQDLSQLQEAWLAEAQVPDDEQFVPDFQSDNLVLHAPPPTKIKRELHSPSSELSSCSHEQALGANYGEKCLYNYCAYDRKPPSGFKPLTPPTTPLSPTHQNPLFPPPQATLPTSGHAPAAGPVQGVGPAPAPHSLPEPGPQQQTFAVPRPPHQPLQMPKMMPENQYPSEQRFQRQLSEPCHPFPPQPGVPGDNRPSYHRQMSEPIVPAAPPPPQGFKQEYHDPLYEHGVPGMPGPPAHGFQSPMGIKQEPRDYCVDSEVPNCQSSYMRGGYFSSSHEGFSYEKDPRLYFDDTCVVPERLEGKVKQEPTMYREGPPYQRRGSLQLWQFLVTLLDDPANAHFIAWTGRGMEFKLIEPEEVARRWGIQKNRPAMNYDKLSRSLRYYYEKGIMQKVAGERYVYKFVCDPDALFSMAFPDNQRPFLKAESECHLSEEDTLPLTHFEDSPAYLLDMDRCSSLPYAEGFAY
# In short: as §1
# HSF1 = HSF1 (Homo sapiens, UniProt Q00613 1-529); conditions: protein: recombinant; tags: N-terminal GST; chain copies: 3; dsDNA, one strand shown
# Sequence of HSF1 (Q00613 whole entry): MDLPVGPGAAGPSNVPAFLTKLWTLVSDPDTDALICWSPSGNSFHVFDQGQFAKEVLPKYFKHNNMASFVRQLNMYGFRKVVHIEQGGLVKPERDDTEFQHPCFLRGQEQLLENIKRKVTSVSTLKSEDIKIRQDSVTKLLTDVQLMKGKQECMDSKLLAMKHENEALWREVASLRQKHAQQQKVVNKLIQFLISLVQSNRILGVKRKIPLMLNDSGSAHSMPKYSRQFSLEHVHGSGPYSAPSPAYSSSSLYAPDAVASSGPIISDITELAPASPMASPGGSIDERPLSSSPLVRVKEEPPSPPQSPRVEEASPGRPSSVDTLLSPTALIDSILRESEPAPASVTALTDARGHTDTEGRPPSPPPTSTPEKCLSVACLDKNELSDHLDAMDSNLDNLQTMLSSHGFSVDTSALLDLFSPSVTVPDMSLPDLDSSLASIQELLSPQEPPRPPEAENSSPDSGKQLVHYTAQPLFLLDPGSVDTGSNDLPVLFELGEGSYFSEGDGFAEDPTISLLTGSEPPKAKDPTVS
# In short: as §1
# SPIC = target: T8, SPIC (Homo sapiens, UniProt Q8N5J4 1-248); conditions: protein: recombinant; tags: N-terminal GST; dsDNA, one strand shown
# T8 sequence: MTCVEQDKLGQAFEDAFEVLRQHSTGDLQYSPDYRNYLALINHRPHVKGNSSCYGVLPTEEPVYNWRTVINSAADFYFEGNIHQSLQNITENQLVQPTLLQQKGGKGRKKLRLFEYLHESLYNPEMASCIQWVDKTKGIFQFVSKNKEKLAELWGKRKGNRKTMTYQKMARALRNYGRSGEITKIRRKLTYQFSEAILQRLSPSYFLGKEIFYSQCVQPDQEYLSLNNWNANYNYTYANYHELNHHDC
# In short: as §1
# ELF4 = ELF4 (Homo sapiens, UniProt Q99607 1-663); conditions: protein: recombinant; tags: N-terminal GST; dsDNA, one strand shown
# Sequence of ELF4 (Q99607 whole entry): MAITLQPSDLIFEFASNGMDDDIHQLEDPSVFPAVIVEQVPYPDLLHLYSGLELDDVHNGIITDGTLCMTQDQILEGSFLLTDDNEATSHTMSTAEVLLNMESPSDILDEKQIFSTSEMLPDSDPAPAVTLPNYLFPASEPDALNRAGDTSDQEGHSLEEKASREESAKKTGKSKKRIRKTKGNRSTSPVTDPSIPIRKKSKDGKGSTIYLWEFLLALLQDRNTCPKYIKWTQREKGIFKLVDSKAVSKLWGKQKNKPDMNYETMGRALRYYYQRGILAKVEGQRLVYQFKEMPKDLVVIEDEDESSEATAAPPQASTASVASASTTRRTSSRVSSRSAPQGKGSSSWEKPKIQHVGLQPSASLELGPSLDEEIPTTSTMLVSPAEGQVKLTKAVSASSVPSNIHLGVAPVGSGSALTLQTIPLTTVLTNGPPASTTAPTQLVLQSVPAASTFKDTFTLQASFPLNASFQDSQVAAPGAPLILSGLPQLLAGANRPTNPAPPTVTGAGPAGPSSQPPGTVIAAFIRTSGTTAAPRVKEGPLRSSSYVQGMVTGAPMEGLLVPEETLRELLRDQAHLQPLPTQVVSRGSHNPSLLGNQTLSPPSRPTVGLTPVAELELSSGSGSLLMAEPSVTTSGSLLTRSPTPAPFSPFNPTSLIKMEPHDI
# In short: as §1
# ELK4 = target: T9, ELK4 (Homo sapiens, UniProt P28324-2 1-405); conditions: protein: recombinant; tags: N-terminal GST; dsDNA, one strand shown
# T9 sequence: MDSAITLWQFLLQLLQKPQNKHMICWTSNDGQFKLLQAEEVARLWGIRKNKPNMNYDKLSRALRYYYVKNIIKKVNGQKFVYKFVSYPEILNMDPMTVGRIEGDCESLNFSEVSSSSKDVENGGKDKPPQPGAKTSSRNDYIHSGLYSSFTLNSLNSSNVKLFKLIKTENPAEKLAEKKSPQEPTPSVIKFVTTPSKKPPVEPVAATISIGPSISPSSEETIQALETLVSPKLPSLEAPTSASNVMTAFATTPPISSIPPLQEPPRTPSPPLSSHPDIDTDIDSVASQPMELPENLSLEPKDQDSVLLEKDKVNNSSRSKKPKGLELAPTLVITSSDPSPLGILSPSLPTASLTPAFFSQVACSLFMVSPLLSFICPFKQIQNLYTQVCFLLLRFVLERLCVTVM
# In short: as §1
# ETV2 = target: T10, ETV2 (Homo sapiens, UniProt O00321 1-342); conditions: protein: recombinant; tags: N-terminal GST; dsDNA, one strand shown
# T10 sequence: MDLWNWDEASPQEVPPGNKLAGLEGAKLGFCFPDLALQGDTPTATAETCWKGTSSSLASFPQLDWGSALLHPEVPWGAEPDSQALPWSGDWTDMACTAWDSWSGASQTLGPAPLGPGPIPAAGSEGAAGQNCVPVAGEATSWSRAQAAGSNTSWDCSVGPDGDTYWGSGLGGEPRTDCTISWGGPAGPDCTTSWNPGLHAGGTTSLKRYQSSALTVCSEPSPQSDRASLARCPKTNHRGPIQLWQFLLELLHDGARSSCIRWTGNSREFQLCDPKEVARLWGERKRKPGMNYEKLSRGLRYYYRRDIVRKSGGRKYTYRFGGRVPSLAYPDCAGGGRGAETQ
# In short: as §1
# ELF3 = target: T11, ELF3 (Homo sapiens, UniProt P78545 1-371); conditions: protein: recombinant; tags: N-terminal GST; dsDNA, one strand shown
# T11 sequence: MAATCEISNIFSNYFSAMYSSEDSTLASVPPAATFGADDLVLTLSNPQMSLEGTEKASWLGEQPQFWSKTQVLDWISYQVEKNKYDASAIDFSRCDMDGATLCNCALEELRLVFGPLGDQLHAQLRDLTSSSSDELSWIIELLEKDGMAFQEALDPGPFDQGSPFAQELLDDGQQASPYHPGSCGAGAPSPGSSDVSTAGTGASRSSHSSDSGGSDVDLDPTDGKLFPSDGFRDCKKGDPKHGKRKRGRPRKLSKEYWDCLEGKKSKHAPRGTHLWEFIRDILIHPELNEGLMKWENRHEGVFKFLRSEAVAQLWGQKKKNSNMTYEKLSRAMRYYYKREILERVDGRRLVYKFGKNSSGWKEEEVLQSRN
# In short: as §1
# CRX = CRX (Homo sapiens, UniProt O43186 1-299); conditions: protein: recombinant; tags: N-terminal GST; dsDNA, one strand shown
# Sequence of CRX (O43186 whole entry): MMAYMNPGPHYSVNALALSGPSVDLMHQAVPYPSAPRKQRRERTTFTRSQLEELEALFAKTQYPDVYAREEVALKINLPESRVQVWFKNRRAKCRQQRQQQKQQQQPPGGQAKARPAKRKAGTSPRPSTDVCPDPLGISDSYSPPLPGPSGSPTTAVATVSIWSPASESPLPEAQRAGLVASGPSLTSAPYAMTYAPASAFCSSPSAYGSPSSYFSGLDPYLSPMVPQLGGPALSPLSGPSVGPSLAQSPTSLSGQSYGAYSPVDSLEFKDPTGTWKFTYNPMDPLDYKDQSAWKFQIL
# In short: as §1
# ETV1 = ETV1 (Homo sapiens, UniProt P50549 1-477); conditions: protein: recombinant; tags: N-terminal GST; dsDNA, one strand shown
# Sequence of ETV1 (P50549 whole entry): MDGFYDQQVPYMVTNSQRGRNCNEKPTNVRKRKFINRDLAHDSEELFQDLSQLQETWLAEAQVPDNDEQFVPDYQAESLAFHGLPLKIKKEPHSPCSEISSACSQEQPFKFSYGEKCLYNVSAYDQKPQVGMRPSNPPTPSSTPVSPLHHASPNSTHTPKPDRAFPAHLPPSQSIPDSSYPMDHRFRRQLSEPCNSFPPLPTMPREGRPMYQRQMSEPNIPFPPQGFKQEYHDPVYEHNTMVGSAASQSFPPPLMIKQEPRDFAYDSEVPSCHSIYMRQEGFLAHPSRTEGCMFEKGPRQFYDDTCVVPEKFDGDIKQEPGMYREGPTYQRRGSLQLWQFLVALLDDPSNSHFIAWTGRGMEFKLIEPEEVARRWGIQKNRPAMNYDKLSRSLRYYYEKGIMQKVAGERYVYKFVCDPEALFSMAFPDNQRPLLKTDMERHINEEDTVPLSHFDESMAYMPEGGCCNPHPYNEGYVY
# In short: as §1
sequence,measurement,setting,value
AAGAAC,binding signal,FLI1,"1.13 fold enrichment (6-mer frequency, TF over GST control)"
same,binding signal,ELK1,"1.18 fold enrichment (6-mer frequency, TF over GST control)"
same,binding signal,GABPA,"1.15 fold enrichment (6-mer frequency, TF over GST control)"
same,binding signal,ERG,"1.22 fold enrichment (6-mer frequency, TF over GST control)"
same,binding signal,ELF1,"1.17 fold enrichment (6-mer frequency, TF over GST control)"
same,binding signal,EHF,"1.24 fold enrichment (6-mer frequency, TF over GST control)"
same,binding signal,SPI1,"1.14 fold enrichment (6-mer frequency, TF over GST control)"
same,binding signal,SPIB,"1.05 fold enrichment (6-mer frequency, TF over GST control)"
same,binding signal,ELK3,"1.24 fold enrichment (6-mer frequency, TF over GST control)"
same,binding signal,FEV,"1.19 fold enrichment (6-mer frequency, TF over GST control)"
same,binding signal,ETV5,"1.16 fold enrichment (6-mer frequency, TF over GST control)"
same,binding signal,HSF1,"1.63 fold enrichment (6-mer frequency, TF over GST control)"
same,binding signal,SPIC,"1.24 fold enrichment (6-mer frequency, TF over GST control)"
same,binding signal,ELF4,"1.2 fold enrichment (6-mer frequency, TF over GST control)"
same,binding signal,ELK4,"1.18 fold enrichment (6-mer frequency, TF over GST control)"
same,binding signal,ETV2,"1.13 fold enrichment (6-mer frequency, TF over GST control)"
same,binding signal,ELF3,"1.16 fold enrichment (6-mer frequency, TF over GST control)"
same,binding signal,CRX,"1.28 fold enrichment (6-mer frequency, TF over GST control)"
same,binding signal,ETV1,"1.22 fold enrichment (6-mer frequency, TF over GST control)"
